# Bioassay records (PubChem BioAssay)
# Pf growth 48h: P. falciparum growth inhibition at 48 hours (one generation); P. falciparum luciferase growth in erythrocytes, 48 h; Potency, µM (series often up to 28.7 µM), for the others: at the top dose activity change, negative = inhibition, hits mostly inhibitors; 310,000 compounds, 5.9% hits; also: potency is read from the fitted curve at half-maximal effect; % is scaled to controls: 0 for no effect and ±100 for the full control effect
#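 Luciferase-expressing parasites in RBCs, 2% Hct / 0.1% parasitemia final; RPMI 1640 + 0.5% Albumax; 37 C, 5% CO2, one generation; luminescence read-out, lower signal = inhibition.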
# Shiga toxin inh: inhibitors of Shiga toxin in Vero cells. Vero cells, Shiga toxin protein synthesis inhibition reporter. inhibition, % at 38.7 µM. 290,000 compounds, 9.2% hits. AID 2315; in the data active = inhibition mostly above about 28%, no sharp cut-off; inactive = mostly below about 43%; also: 0% is about no effect
# LASV entry inh: inhibitors of Lassa virus binding or cell entry; Lassa virus pseudotype entry inhibition, cell reporter; Potency, µM (doses to about 37.9 µM), inactives show top-dose activity change, negative = inhibition, hits mostly inhibitors; 300,000 compounds, 1.2% hits; AID 540256; calls by dose curve; tested in HEK293 cells; also: potency is read from the fitted curve at half-maximal effect; % is scaled to controls: 0 for no effect and ±100 for the full control effect; nearly all actives have a fitted effect of over 50% in size
# Cycloheximide cs: counter-screen for Shiga toxin inhibitors: cycloheximide protein synthesis inhibition. cell reporter, cycloheximide protein synthesis inhibition counterscreen. max response, %. 300,000 compounds, 12% hits. AID 2314; in the data active = max response mostly above about 13%, no sharp cut-off; inactive = mostly below about 14%; also: read at 38.3 µM for the half of the compounds with a filed dose; 0% is about no effect
# Pf growth 96h: inhibits malaria parasite growth, 96 h; P. falciparum luciferase reporter growth, 96 h; Potency, µM (highest dose often 28.7 µM), inactives show at the highest dose activity change, negative = inhibition, hits mostly inhibitors; 320,000 compounds, 6.9% hits; also: potency is read from the fitted curve at half-maximal effect; % is scaled to controls: 0 for no effect and ±100 for the full control effect
#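 Cell-based qHTS: luciferase-tagged P. falciparum in erythrocytes (2% hematocrit, 0.05% parasitemia final) incubated with compounds for 96 hours, 37 C, 5% CO2; luciferase detection reagent then added and luminescence measured.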
# Marburg entry inh: inhibitors of Marburg virus binding or cell entry; Marburg virus pseudotyped entry inhibition, cell reporter; Potency, µM (doses to about 37.8 µM), for inactives: at the highest dose activity change, negative = inhibition, actives largely listed as inhibitors; 300,000 compounds, 1.8% hits; AID 540276; calls by dose curve; tested in HEK293 cells; also: potency is read from the fitted curve at half-maximal effect; % is scaled to controls: 0 for no effect and ±100 for the full control effect
# * marks the source's active call; other numbers are inactive results; u = inconclusive; x = no result shown; [ ] = dose if it differs, or a comment. This is a sample that favours compounds with a hit; in the whole collection about 19% have one here. Unless noted, calls follow the shape of the dose curve; as a rule, active = well fitted inhibition curve with a large enough effect; inconclusive = small, poorly fitted or top-dose-only effect, or another doubt; inactive = no such curve, though single readings can be large or run the other way.
SMILES,Pf growth 48h,Shiga toxin inh,LASV entry inh,Cycloheximide cs,Pf growth 96h,Marburg entry inh
COc1cc2ncnc(NCc3ccc(C)cc3)c2cc1OC,u,-7.7,-5.7%,-3.6,u,u
O=S1(=O)CCC(NS(=O)(=O)/C=C/c2ccccc2)C1 (centres undefined),-0.2%,-2.6,-21.7%[14.3 µM],1.4,9.5%,3.4%
Cc1ccc(Cn2c(SCC(C)C)nc3c2c(=O)[nH]c(=O)n3C)cc1,0.5%,-4.1,-18.4%,-5.4,x,29.9%
CCOc1ccc(CN2CCN(Cc3cccc4c3OCO4)CC2CCO)cc1 (centres undefined),26.3%,-3.2,-22.0%,-2.0,u,u
O=C(Nc1n[nH]c(=S)s1)c1ccco1,44.7%,3.3,x,1.1,79.4%,x
CC(C)c1ccc(NC2CCCN(C(=O)CCN3CCCCC3=O)C2)cc1 (centres undefined),5.3%,-4.6,3.6%,1.9,u,0.2%
C=CCn1c(Cc2nc3ccc(Cl)cc3[nH]2)n[nH]c1=S,7.1%,-10.0,2.5%,3.6,x,-7.8%
CCc1noc(C)c1C(=O)N(CCCOC)c1c(N)n(Cc2ccccc2)c(=O)[nH]c1=O,-7.7%,x,20.7%,x,u,3.8%[46.1 µM]
CCCCN(C(=O)CSc1nncn1-c1ccccc1)c1c(N)n(Cc2ccccc2)c(=O)[nH]c1=O,8.3%,-4.8,0.8%,-2.3,-0.4%,0.4%
CCN(CC)c1cc(C)c2cc(NC(=O)/C=C/c3ccc(C)cc3)ccc2n1,x,x,3.2%[46.1 µM],x,x,u
O=C1c2ccsc2SCCN1Cc1c(Cl)cccc1Cl,x,19.1,2.3%,-0.7,6.57µM*,u
CCN(CC)CCN(Cc1cc2cc3c(cc2[nH]c1=O)OCO3)C(=S)NCC1CCCO1 (centres undefined),-10.9%,9.5,1.5%,-3.0,14.7µM*,1.6%[46.1 µM]
Cc1cc(C(=O)COC(=O)c2ccc(O)cc2O)c(C)n1-c1ccccc1,123.8%,x,11.2µM*,x,289.9%,u
CCOc1ccc(C(=O)c2cn(CC(=O)Nc3cc(OC)ccc3OC)c3cc(OC)c(OC)cc3c2=O)cc1,x,x,6.6%[46.1 µM],x,x,0.5%[46.1 µM]
Cc1cc(C)nc(OC(C(=O)O)C(OCCc2ccccc2)(c2ccc(F)cc2)c2ccc(F)cc2)n1 (centres undefined),16.9%,-3.0,x,-1.9,11.5%,x
C=CCNC(=O)c1ccccc1NC(=O)c1ccc(Cl)c(S(=O)(=O)Nc2cc(C)ccc2C)c1,u,44.9,u,10.1,8.28µM*,u
C/C(=N\NC(=O)c1ccncc1)c1cccc(NC(=O)c2ccc(C(C)(C)C)cc2)c1,58.5%,65.8*,u,27.0*,-14.2%,u
CCn1c(=O)n(CC)c2cc(N3CCCC3)c(NC(=O)c3ccc(OC)c(Br)c3)cc21,13.1µM*,2.5,x,-4.8,-22.0%,x
CCOC(=O)c1sc(NC(=O)c2c(C)nn(Cc3ccccc3)c2C)cc1C,9.28µM*,37.4,-12.5%,9.7,0.7%,u
CC(C)(CO)NCc1ccccc1OCC(=O)Nc1ccccc1,4.0%,63.6,9.5%,24.3*,x,-6.5%
NS(=O)(=O)c1ccc(NC(=S)NC(=O)/C=C/c2ccco2)cc1,23.3%,-12.9,6.4%,1.2,u,26.8%
O=C(/C=C/c1ccco1)NCc1ccc(F)cc1,55.4%,19.7,26.5%,18.6*,u,26.4%[46.1 µM]
C[C@H](NC(=O)c1ncn(Cc2ccccc2)c1C(=O)N[C@@H](C)c1ccccc1)c1ccccc1,u,x,x,x,8.28µM*,x
CCN(CC)c1ccc(C(=O)O)cc1,0.4%,-10.2,x,-1.6,75.3%,x
O=C(c1ccccc1Br)N1N=C(c2ccccc2)CC1c1ccccc1F (centres undefined),u,-8.9,x,12.3,u,x
SMILES,Pf growth 48h,Shiga toxin inh,LASV entry inh,Cycloheximide cs,Pf growth 96h,Marburg entry inh
COc1ccc2cc3cc(C(=O)N(C)C4CCCCC4)oc3nc2c1,-6.9%,77.5*,x,29.8*,u,x
Cc1cc(C)nc(SCC(=O)c2ccc(C)c(C)c2)n1,-0.2%,25.4,u,10.7*,9.28µM*,4.2%
COCCNC(=O)c1cc2sc3ccccc3c2s1,78.3%,89.2*,-8.4%,57.7*,23.9%,u
CCS(=O)(=O)N1Cc2ccccc2CC1C(=O)Nc1ccccc1OC (centres undefined),u,11.8,x,9.0,u,x
COc1ccc(-c2noc(CCC(=O)Nc3ccc4c(c3)OCCO4)n2)cc1,14.6%,42.8*,-8.7%,22.6*,0.586µM*,u
O=C(CCCOc1ccccc1)Nc1ccc(Cl)cn1,20.4%,63.8*,-1.6%,29.6*,74.3%,-24.3%[46.1 µM]
